PubChem BioAssay (NCATS)
Where “and” joins values, the source holds several entries; their conditions need not be identical. Equal entries are not always repeated. Calls of active or inactive are those of the source. Where a call stands in place of a potency, no number is given. Unless noted, the call rests on the fitted dose curve; in most records, active means well fitted inhibition curve with a large enough effect; inconclusive means small, poorly fitted or top-dose-only effect; inactive means flat fitted curve, though single readings scatter. Numbered stars: 1 amine (or outer) side, 2 acyl side, 3 side chain; on linkers, the order of the positions; unused ones are H or OH. Bridge positions count the residues as written; N and C are the ends. Square brackets hold non-standard residues; d marks the D form. Peptide text beside a SMILES is read from it. I, II: the chains in the order shown. Actinocin(9to1) = Cc1c2oc3c(C)ccc(C(=O)[*:1])c3nc-2c(C(=O)[*:2])c(N)c1=O; NMeV = CN[C@H](C(=O)O)C(C)C; Sar = CNCC(=O)O

What was measured:
[1] = target: Ubiquitin carboxyl-terminal hydrolase 1 (Homo sapiens) (UniProt O94782); test: Inhibitors of USP1/UAF1: Pilot qHTS (AID 504865); further: nearly all actives have a fitted effect of over 35% in size; further: potency means the concentration at half of the fitted maximal effect
How it was run: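 USP1/UAF1 complex at 1 nM preincubated 15 min at room temperature with compound, then Ub-Rho substrate added at 150 nM final. Fluorescence (480/540 nm) read kinetically in 50 mM HEPES pH 7.8, 0.5 mM EDTA, 1 mM TCEP, 0.1 mg/ml BSA, 0.01% Tween-20.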

[2] = target: DNA dC->dU-editing enzyme APOBEC-3G (Homo sapiens) (UniProt Q9HC16); test: qHTS for inhibitors of Vif-A3G interactions: Validation (AID 588379)
How it was run: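 HeLa cells stably expressing Vif and A3G-eYFP, 700 cells/well, incubated overnight at 37 deg C, then exposed to compound overnight at 37 deg C. Inhibition of Vif-mediated degradation read as increased yellow fluorescence (Ex 488/Em 500-530) by laser-scanning cytometry.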

[3] = target: Estrogen receptor (Homo sapiens) (UniProt P03372); test: qHTS assay for small molecule agonists of estrogen receptor alpha signaling (AID 588514; calls by dose curve; further: nearly all actives have a fitted effect of over 70% in size)
How it was run: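 ER-alpha-UAS-bla GripTite HEK 293 cells in medium with 2% charcoal/dextran-treated FBS were treated with compound titrations at 37 C for 18 hrs; beta-lactamase reporter read by CCF4 fluorescence after 2 hrs at RT.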

[4] = target: Glucocorticoid receptor (Homo sapiens) (UniProt P04150); test: qHTS assay for small molecule agonists of glucocorticoid receptor signaling (AID 588532; active means well fitted curve in the direction sought with a large enough effect in the signal ratio, with a control signal flat; inconclusive means small, poorly fitted or top-dose-only effect, or a change in a side signal; inactive means no such curve, though single readings can be large or run the other way; the % refers to the signal ratio); details: HeLa MMTV-bla, beta-lactamase ratio, agonist, 18 h; stronger effect = higher value; percent of dexamethasone control, DMSO zero
How it was run: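 MMTV-bla HeLa, beta-lactamase reporter; medium with 1% charcoal/dextran-stripped FBS; cpds up to 92 uM, 18 h, 37 C; CCF4 readout 460/530 nm; Hill fit → EC50, efficacy vs 0.1 uM dexamethasone = 100%.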

[5] = target: Glucocorticoid receptor (Homo sapiens) (UniProt P04150); test: qHTS assay for small molecule antagonists of glucocorticoid receptor signaling (AID 588533; active means well fitted inhibition curve with a large enough effect in the signal ratio, with a control signal flat, not every such curve was filed as active; inconclusive means small, poorly fitted or top-dose-only effect, or effect the other way, or a change in a side signal; the % refers to the signal ratio;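 further: cells stimulated with 2 nM dexamethasone as agonist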; further: potency means the concentration at half of the fitted maximal effect)
How it was run: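 Antagonist-mode qHTS: compound titrations added to GRE-bla HeLa cells, then dexamethasone 2 nM final; 18 h, 37 C. CCF4 FRET fluorescence normalized to dexamethasone and DMSO; IC50 from Hill fit.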

[6] = target: Peroxisome proliferator-activated receptor gamma (Homo sapiens) (UniProt P37231); test: qHTS assay for small molecule agonists of peroxisome proliferator-activated receptor gamma signaling (AID 588536; active means well fitted curve in the direction sought with a large enough effect in the signal ratio, with a control signal flat, not every such curve was filed as active; inconclusive means small, poorly fitted or top-dose-only effect, or effect the other way, or a change in a side signal; inactive means no such curve, though single readings can be large or run the other way; the % refers to the signal ratio)
How it was run: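 HEK293 UAS-bla reporter line, 1% charcoal/dextran FBS; titration, 16 h, 37 C; CCF4 loading 2 h RT; fluorescence 460/530 nm. Normalized to rosiglitazone 2 uM = 100%, DMSO = 0%.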

[7] = target: Peroxisome proliferator-activated receptor gamma (Homo sapiens) (UniProt P37231); test: qHTS assay for small molecule antagonists of peroxisome proliferator-activated receptor gamma signaling (AID 588537; active means well fitted inhibition curve with a large enough effect in the signal ratio, with a control signal flat, not every such curve was filed as active; inconclusive means small, poorly fitted or top-dose-only effect, or effect the other way, or a change in a side signal; the % refers to the signal ratio;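 further: reporter cells co-stimulated with 50 nM rosiglitazone agonist during compound treatment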)
How it was run: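 PPAR-gamma-UAS-bla HEK293 cells (3000/well, 1% charcoal/dextran-stripped FBS) were preincubated 6-6.5 h at 37 C, given titrated compounds, then stimulated with 50 nM rosiglitazone for 16 h. Beta-lactamase activity was read with CCF4 dye; IC50 came from Hill fits.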

[8] = target: Androgen receptor (Homo sapiens) (UniProt P10275); test: qHTS assay for small molecule agonists of androgen receptor signaling (AID 588515; active means well fitted curve in the direction sought with a large enough effect in the signal ratio, with a control signal flat; inconclusive means small, poorly fitted or top-dose-only effect, or effect the other way, or a change in a side signal; inactive means no such curve, though single readings can be large or run the other way; the % refers to the signal ratio); details: AR-UAS-bla HEK293, beta-lactamase ratio, agonist 16 h; stronger effect = higher value
How it was run: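 EC50 and efficacy came from Hill fits of titrations (up to 92 uM) normalized to 30 nM R1881 as 100% and DMSO as 0%. Compound exposure was 16 h at 37 C on AR-UAS-bla HEK293 cells, with a 405/460/530 nm CCF4 fluorescence read.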

[9] = target: Androgen receptor (Homo sapiens) (UniProt P10275); test: qHTS assay for small molecule antagonists of androgen receptor signaling (AID 588516; active means well fitted curve in the direction sought with a large enough effect in the signal ratio, with a control signal flat, not every such curve was filed as active; inconclusive means small, poorly fitted or top-dose-only effect, or effect the other way, or a change in a side signal; inactive means no such curve, though single readings can be large or run the other way; the % refers to the signal ratio)
How it was run: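 AR-UAS-bla GripTite HEK 293 cells (2000/well) treated with compound titrations plus 10 nM R1881 for 16 h at 37C. Beta-lactamase read by CCF4 FRET (460/530 nm); IC50 from Hill fits, normalized to R1881 and DMSO control wells.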

[10] = target: Bile acid receptor (Homo sapiens) (UniProt Q96RI1); test: qHTS assay for small molecule antagonists of farnesoid X receptor signaling (AID 588526; calls by dose curve)
How it was run: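 Concentration-response titrations were fitted to the Hill equation for half-maximal inhibition and maximal response, with data normalised to 50 uM chenodeoxycholic acid and DMSO control wells. Cells: FXR-UAS-bla HEK293T, dialyzed FBS.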

[11] = qHTS assay for small molecule antagonists of peroxisome proliferator-activated receptor delta signaling (AID 588535; active means well fitted inhibition curve with a large enough effect in the signal ratio, with a control signal flat, not every such curve was filed as active; inconclusive means small, poorly fitted or top-dose-only effect, or effect the other way, or a change in a side signal; inactive means no such curve, though single readings can be large or run the other way; the % refers to the signal ratio;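 on max response: cells co-treated with a PPAR-delta agonist as stimulator during compound exposure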); details: HEK293T PPARd-UAS-bla, beta-lactamase FRET ratio, 18 h; 460 nm channel
How it was run: (§1)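 GeneBLAzer PPAR-delta-UAS-bla HEK293T cells in medium with 2% charcoal/dextran FBS were preincubated 5 hrs at 37 C, then given compounds, incubated 18 hrs at 37 C, and read by CCF4 beta-lactamase fluorescence; IC50 from Hill fits.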

[12] = target: Peroxisome proliferator-activated receptor delta (Homo sapiens) (UniProt Q03181); test: as above
How it was run: as §1

[13] = target: Estrogen receptor (Homo sapiens) (UniProt P03372); test: qHTS assay for small molecule antagonists of estrogen receptor alpha signaling (AID 588513; active means well fitted curve in the direction sought with a large enough effect in the signal ratio, with a control signal flat, not every such curve was filed as active; inconclusive means small, poorly fitted or top-dose-only effect, or effect the other way, or a change in a side signal; inactive means no such curve, though single readings can be large or run the other way; the % refers to the signal ratio; further: potency means the concentration at half of the fitted maximal effect)
How it was run: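 ER-alpha-UAS-bla GripTite HEK 293 cells in 2% charcoal/dextran-treated FBS medium; compounds titrated (1:2, duplicate), then stimulated with 0.5 nM 17-beta-estradiol for 18 h at 37C. CCF4 beta-lactamase fluorescence; Hill-fit IC50 and efficacy.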

Sequence of Ubiquitin carboxyl-terminal hydrolase 1 (Homo sapiens) (O94782 whole entry, looked up): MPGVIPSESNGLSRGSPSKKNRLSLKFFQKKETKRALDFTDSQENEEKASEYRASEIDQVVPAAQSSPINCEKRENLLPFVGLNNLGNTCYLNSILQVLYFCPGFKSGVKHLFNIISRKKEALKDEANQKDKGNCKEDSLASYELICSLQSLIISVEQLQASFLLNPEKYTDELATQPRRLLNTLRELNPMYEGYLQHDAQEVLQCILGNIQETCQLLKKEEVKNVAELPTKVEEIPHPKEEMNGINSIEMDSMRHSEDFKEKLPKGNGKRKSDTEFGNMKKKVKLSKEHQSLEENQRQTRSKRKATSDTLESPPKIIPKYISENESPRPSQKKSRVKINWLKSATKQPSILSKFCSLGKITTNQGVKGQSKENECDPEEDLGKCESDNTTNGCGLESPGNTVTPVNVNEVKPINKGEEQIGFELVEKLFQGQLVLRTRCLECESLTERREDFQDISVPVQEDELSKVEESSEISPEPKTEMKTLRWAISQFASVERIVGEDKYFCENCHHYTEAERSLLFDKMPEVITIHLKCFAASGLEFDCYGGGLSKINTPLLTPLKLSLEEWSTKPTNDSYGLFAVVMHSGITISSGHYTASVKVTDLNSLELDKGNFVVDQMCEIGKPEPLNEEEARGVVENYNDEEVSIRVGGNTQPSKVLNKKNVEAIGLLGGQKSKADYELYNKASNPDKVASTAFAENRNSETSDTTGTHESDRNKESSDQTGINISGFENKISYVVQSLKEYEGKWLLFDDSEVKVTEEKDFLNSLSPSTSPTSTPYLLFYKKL
Sequence of DNA dC->dU-editing enzyme APOBEC-3G (Homo sapiens) (Q9HC16 whole entry, looked up): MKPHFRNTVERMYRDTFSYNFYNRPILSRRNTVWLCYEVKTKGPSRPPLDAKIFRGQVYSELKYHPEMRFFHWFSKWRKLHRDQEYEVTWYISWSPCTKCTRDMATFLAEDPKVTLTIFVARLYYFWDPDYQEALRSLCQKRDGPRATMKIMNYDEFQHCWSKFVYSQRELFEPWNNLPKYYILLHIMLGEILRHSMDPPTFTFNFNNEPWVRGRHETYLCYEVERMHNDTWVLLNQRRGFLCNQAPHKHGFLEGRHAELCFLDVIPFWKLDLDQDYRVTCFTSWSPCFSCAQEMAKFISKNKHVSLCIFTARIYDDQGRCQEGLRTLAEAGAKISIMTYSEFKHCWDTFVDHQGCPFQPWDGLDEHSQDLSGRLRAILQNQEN
Sequence of Glucocorticoid receptor (Homo sapiens) (P04150 whole entry, looked up): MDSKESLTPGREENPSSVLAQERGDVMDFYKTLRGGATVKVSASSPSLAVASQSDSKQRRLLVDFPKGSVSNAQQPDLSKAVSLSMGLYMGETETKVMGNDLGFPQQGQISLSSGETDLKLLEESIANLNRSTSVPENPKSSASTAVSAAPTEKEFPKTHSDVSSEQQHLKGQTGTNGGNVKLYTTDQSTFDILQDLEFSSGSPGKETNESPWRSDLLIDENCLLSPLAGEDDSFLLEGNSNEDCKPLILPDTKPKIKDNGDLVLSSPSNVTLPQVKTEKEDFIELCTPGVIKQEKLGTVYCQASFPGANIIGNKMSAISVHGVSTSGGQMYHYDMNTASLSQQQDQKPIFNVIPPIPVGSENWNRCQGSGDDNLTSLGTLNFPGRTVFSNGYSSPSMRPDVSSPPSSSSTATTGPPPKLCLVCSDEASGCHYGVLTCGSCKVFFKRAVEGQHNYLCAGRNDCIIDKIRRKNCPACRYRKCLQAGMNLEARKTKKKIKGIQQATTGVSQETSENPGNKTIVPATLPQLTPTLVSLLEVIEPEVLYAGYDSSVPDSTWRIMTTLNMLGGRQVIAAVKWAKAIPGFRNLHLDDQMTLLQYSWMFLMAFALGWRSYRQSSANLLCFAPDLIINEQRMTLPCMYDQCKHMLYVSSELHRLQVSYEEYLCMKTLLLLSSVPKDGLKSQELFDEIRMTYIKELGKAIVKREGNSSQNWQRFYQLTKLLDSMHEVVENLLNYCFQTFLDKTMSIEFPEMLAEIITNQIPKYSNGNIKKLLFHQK
Sequence of Estrogen receptor (Homo sapiens) (P03372 whole entry, looked up): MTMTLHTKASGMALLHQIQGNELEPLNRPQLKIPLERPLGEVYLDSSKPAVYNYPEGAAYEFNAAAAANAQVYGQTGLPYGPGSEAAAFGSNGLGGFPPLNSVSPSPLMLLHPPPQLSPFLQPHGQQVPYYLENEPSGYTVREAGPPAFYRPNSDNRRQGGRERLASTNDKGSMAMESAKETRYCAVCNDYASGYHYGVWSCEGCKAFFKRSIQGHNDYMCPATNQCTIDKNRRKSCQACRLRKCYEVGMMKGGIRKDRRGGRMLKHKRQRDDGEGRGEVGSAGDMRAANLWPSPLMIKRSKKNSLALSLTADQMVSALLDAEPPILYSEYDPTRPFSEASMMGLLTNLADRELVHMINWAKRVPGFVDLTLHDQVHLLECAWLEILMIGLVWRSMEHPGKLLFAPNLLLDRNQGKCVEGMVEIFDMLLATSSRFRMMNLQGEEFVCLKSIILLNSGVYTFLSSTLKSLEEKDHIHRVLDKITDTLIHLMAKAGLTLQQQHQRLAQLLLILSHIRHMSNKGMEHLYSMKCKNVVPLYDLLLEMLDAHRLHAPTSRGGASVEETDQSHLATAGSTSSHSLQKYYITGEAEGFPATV
Sequence of Androgen receptor (Homo sapiens) (P10275 whole entry, looked up): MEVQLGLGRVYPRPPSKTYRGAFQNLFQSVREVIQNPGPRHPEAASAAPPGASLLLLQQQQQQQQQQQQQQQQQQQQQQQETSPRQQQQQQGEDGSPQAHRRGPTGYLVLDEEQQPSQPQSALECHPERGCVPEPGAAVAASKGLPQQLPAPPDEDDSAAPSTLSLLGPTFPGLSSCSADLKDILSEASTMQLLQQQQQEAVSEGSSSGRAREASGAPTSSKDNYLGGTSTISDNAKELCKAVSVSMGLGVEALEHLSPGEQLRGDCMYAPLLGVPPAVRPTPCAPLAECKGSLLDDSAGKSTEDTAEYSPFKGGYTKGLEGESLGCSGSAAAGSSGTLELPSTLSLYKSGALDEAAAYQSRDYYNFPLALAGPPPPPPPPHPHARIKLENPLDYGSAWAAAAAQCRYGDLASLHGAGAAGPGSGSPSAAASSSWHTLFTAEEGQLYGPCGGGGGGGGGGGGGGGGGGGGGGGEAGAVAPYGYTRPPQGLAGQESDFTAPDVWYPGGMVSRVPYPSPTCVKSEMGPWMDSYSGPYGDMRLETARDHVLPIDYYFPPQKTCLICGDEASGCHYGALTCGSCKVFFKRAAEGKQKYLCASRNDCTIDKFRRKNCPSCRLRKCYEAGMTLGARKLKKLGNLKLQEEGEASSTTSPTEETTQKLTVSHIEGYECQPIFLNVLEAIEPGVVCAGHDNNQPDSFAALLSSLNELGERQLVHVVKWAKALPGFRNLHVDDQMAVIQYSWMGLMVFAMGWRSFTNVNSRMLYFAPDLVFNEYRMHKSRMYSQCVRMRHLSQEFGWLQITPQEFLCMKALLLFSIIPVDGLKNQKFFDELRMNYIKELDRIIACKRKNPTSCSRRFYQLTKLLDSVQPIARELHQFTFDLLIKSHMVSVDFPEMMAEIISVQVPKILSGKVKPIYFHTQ
Sequence of Peroxisome proliferator-activated receptor gamma (Homo sapiens) (P37231 whole entry, looked up): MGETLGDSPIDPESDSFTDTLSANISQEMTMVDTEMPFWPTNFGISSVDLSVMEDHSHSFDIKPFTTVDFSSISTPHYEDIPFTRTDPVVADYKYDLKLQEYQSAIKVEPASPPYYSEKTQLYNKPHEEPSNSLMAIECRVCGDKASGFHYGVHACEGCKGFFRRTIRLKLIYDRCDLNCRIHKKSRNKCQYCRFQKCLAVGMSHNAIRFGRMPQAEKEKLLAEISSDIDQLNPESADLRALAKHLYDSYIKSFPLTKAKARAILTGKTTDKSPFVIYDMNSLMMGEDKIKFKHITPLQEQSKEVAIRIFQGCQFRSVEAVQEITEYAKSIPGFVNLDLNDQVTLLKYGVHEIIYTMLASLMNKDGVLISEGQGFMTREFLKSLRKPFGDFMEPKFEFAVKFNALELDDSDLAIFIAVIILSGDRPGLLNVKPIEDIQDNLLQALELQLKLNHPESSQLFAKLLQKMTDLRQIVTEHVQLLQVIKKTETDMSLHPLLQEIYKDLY
Sequence of Bile acid receptor (Homo sapiens) (Q96RI1 whole entry, looked up): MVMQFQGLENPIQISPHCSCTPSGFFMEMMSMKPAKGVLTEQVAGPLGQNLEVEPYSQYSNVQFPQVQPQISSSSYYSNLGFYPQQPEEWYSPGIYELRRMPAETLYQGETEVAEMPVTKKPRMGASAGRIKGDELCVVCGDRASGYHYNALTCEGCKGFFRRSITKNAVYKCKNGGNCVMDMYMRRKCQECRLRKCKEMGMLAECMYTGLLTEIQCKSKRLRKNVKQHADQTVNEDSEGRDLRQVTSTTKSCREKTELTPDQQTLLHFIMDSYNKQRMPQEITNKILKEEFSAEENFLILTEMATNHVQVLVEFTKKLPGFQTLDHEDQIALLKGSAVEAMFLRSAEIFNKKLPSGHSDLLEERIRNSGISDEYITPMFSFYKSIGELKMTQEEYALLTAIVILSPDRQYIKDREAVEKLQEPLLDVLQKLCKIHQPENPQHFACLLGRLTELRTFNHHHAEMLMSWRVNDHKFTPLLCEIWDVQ
Sequence of Peroxisome proliferator-activated receptor delta (Homo sapiens) (Q03181 whole entry, looked up): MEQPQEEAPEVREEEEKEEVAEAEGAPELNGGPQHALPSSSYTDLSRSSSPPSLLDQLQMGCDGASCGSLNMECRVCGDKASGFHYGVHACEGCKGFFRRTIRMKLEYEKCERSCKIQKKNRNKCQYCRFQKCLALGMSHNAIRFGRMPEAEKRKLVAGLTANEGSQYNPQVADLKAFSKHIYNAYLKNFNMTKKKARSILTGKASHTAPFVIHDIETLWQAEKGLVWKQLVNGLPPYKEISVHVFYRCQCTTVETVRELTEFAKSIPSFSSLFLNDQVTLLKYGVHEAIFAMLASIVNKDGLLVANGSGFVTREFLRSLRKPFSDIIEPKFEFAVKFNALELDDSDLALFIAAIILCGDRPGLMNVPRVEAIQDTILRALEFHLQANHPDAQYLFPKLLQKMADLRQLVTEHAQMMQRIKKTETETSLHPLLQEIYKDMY

CCOC(=O)COc1ccc2c(C)c(CCN(CC)CC)c(=O)oc2c1Cl
Potency [1]: inactive

COc1cc2c(cc1OC)C(=O)C(CC1CCN(Cc3ccccc3)CC1)C2 (stereo unspecified)
Potency [1]: inactive

CC(=O)c1ccc2c(c1)N(CCCN1CCC(CCO)CC1)c1ccccc1S2
Potency [1]: inactive

CCCCN1CCCC1C(=O)Nc1c(C)cc(C)cc1C (stereo unspecified)
Potency [1]: inactive

CCCC(=O)Nc1ccc(OCC(O)CNC(C)C)c(C(C)=O)c1 (stereo unspecified)
Potency [1]: inactive

CN1CCC(=C2c3ccccc3Sc3ccccc32)CC1
Potency [1]: 39.8 µM (active)

C/C=C/c1ccc(OC)cc1
Potency [1]: inactive

COc1cc(C(=S)N2CCOCC2)cc(OC)c1OC
Potency [1]: inactive

COc1cccc(CCc2ccccc2OCC(CN(C)C)OC(=O)CCC(=O)O)c1 (stereo unspecified)
Potency [1]: inactive

CCOc1ccc2nc3cc(N)ccc3c(N)c2c1
Potency [1]: 50.1 µM (active)

COc1ccc(C2C(=O)c3ccccc3C2=O)cc1
Potency [1]: inactive

CCn1cc(C(=O)O)c(=O)c2cnc(N3CCCC3)nc21
Potency [1]: inactive

CCN1CCN(c2cc3c(cc2F)c(=O)c(C(=O)O)cn3C2CC2)CC1
Potency [1]: inactive

O=C(N/N=C/c1ccccc1O)c1ccncc1
Potency [1]: inactive

Nc1ccc(C(=O)Nc2ccccc2N)cc1
Potency [1]: inactive

O=C(Nc1ccc(Cl)c(Cl)c1)C1CC1
Potency [1]: inactive

O=c1c(-c2ccccc2)c1-c1ccccc1
Potency [1]: inactive

COc1c(C)c2c(c(O)c1C/C=C(\C)CCC(=O)O)C(=O)OC2
Potency [1]: inactive
outcome [2]: inactive

CCCOC(C(=O)OC1CCN(C)CC1)(c1ccccc1)c1ccccc1
Potency [1]: inactive

CCCCOc1ccc(C(=O)CCN2CCCCC2)cc1
Potency [1]: inactive

Cc1ncc(CSSCc2cnc(C)c(O)c2CO)c(CO)c1O
Potency [1]: inactive

COC1=CC(=O)C[C@@H](C)[C@]12Oc1c(Cl)c(OC)cc(OC)c1C2=O
Potency [1]: inactive
outcome [3]: inactive
activation [4]: -8.46% (inactive)

CC(C)(Oc1ccc(Cl)cc1)C(=O)O
Potency [1]: inactive
outcome [2]: inactive
Potency [5]: inactive
outcome [6]: inactive
Potency [7]: inactive

CCCCCCc1ccc(O)cc1O
Potency [1]: 44.7 µM (active)
activation [8]: -17.1% (inactive)
outcome [9]: inactive
activation [4]: -1.17% (inactive) and 14.5% (inactive)
Potency [5]: inactive
outcome [6]: inactive

CN(C)C(=S)SC(=S)N(C)C
Potency [1]: inactive
Potency [10]: inactive
Potency [5]: inactive
max response [11]: 6.78%
Potency [12]: inactive
outcome [6]: inactive
Potency [7]: inactive

Cc1cc(=O)n(-c2ccccc2)n1C
Potency [13]: inactive
outcome [3]: inactive
activation [8]: -8.07% (inactive)
outcome [9]: inactive
Potency [10]: inactive
outcome [6]: inactive
Potency [7]: inactive

CNCC[C@@H](Oc1ccccc1C)c1ccccc1
Potency [1]: inactive
outcome [2]: inactive

CCN1CCC[C@H]1CNC(=O)c1c(OC)ccc(Br)c1OC
Potency [1]: inactive
outcome [2]: inactive

Cc1c2oc3c(C)ccc(C(=O)N[C@@H]4C(=O)N[C@H](C(C)C)C(=O)N5CCC[C@H]5C(=O)N(C)CC(=O)N(C)[C@@H](C(C)C)C(=O)O[C@@H]4C)c3nc-2c(C(=O)N[C@@H]2C(=O)N[C@H](C(C)C)C(=O)N3CCC[C@H]3C(=O)N(C)CC(=O)N(C)[C@@H](C(C)C)C(=O)O[C@@H]2C)c(N)c1=O (I: T[dV]P[Sar][NMeV] / II: T[dV]P[Sar][NMeV]; ester I:1-I:C, II:1-II:C; linker I:N-II:N via Actinocin(9to1))
Potency [13]: 35.5 nM [inconclusive] (active) and 35.5 nM [inhibitor] (active)
outcome [3]: inactive
Potency [5]: 126 nM (active) and 112 nM (active)

C=C(CC)C(=O)c1ccc(OCC(=O)O)c(Cl)c1Cl
Potency [1]: inactive
Potency [13]: inactive
outcome [3]: inactive
activation [4]: -8.92% (inactive)

C[C@H]1C[C@H]2[C@@H]3CCC4=CC(=O)C=C[C@]4(C)[C@@]3(Cl)[C@@H](O)C[C@]2(C)[C@@]1(O)C(=O)CO
Potency [1]: inactive
outcome [3]: inactive
Potency [5]: inactive
outcome [6]: inactive
Potency [7]: inactive
